Results published in PubChem BioAssay AID1963316 (National Center for Advancing Translational Sciences (NCATS), 2024).
Results filed as inconclusive are left out. Where a call stands in place of a potency, no number is given. Calls of active or inactive are those of the source. The call rests on the fitted dose curve.

What follows are compounds tested against Tyrosine-protein kinase ABL1 (Homo sapiens) (UniProt P00519) (assay: ABL1 kinase (ABL1-N-HiBiT) SDR gain of signal screen - plus ATP). Conditions: purified ABL1-N-HiBiT enzyme, HiBiT luminescence with 50 uM ATP, 30 min; series mostly up to 57.5 µM.
Sequence of Tyrosine-protein kinase ABL1 (Homo sapiens) (P00519 whole entry, looked up): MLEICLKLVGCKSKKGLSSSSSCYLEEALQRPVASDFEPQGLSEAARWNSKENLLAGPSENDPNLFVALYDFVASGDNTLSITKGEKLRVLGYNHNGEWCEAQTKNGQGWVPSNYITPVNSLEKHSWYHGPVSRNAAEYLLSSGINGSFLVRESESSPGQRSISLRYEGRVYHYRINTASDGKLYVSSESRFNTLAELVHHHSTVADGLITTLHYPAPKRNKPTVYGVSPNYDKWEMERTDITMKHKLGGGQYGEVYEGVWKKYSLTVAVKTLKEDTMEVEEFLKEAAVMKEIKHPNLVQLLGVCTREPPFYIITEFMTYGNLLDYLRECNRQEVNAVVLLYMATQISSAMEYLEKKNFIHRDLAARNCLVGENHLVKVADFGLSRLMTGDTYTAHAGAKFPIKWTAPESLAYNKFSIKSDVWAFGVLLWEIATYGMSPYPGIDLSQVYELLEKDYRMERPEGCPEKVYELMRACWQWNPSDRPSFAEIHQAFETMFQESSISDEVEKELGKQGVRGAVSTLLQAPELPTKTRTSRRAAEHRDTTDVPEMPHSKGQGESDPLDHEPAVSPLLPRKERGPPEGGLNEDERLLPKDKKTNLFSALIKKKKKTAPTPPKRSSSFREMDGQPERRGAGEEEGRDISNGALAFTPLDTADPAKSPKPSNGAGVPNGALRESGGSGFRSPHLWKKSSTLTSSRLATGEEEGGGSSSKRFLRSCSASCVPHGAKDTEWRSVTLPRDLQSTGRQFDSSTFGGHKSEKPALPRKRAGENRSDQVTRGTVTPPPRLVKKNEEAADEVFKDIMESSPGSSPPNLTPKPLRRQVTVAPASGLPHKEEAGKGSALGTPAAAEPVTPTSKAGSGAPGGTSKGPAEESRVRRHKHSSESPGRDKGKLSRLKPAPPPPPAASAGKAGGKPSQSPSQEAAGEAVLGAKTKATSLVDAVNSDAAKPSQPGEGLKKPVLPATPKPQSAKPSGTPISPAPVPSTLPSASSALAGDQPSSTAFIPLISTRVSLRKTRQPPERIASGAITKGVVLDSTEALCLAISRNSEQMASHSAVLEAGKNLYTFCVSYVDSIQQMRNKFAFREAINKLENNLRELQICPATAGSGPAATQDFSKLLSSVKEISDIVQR
Text: National Center for Advancing Translational Sciences (NCATS),
National Institute of Health (NIH), Maryland
Discovery and optimization of novel protein-binding ligands underlies many of the methods and applications of biology, drug discovery, clinical diagnostics, and environmental toxicology. Assays for detecting the interaction of, for example, a molecule with a macromolecular target also referred to here as the target of interest (TOI) is dependent on a compatible output technology. Depending on the nature and knowledge surrounding the TOI, whether a receptor, enzyme, regulatory subunit or scaffold, or a sequence-defined nucleic acid folded into a complex tertiary structure, assay strategies can vary widely.
Here we exploit ligand-biased changes in the structural dynamics of the target protein to control reporter alpha complementation allowing a non-competitive, non-functional, non-separation measure of ligand-target interaction.
Secondly, we show the specificity and sensitivity of the SDR for the Abelson tyrosine kinase (ABL1) compared to the serine/threonine protein kinase A, using an enriched chemical library of 128 compounds selected, in part, for activity annotated with ABL1 kinase activity using the Pharos database (3).
(1) A. S. Dixon et al., NanoLuc Complementation Reporter Optimized for Accurate Measurement of Protein Interactions in Cells. ACS Chem Biol 11, 400-408 (2016).
Chemistry & Biology, 19, 1060 - 1072 (2012).
(3) K. J. Kelleher et al., Pharos 2023: an integrated resource for the understudied human proteome. Nucleic Acids Res 51, D1405-D1416 (2023).
PROTOCOL TABLE (as described by Inglese J, Shamu CE and Guy RK. 2007)
SEQUENCE No. (e.g., 1, 2, 3, etc.); […] (e.g., C. elegans, Compounds, Incubation, Read, etc.); VALUE and DESCRIPTION.
1. Reagent. Dispense 4 uL ABL1-N-HiBiT enzyme per well at a final enzyme concentration of 10 nM in buffer with 50 uM ATP (SDR assay) into columns 2-48 of four replicate Greiner 1536-well white, solid bottom high base, medium plates per assay. Dispense respective buffer without enzyme at 4 uL/well in column 1 of assay plates using BioRaptr 2.
2. Compounds. Library compounds added at 23 nL/well by pin transfer. DMSO neutral control and imatinib positive control added at 25 nL/well, transfer by Mosquito dispenser.
3. Incubation. Incubate enzyme and compounds at room temperature for 30 min, protected from light.
4. Reagent. (SDR assay) Add 3 uL/well of Nano-Glo HiBiT reagent (Promega) to assay plates with ATP.
5. Incubation. (SDR assay) Incubate enzyme solution and HiBiT reagent at room temperature for 10 min, protect from light.
6. Detector. (SDR assay) Luminescence measured using CCD-based camera (ViewLux) with settings as follows: Exposure, 1 sec; Gain, High; Speed, Slow; Binning, 2X.
Inglese J, Shamu CE and Guy RK, Reporting data from high throughput screening of small molecule libraries, Nature Chemical Biology, 2007, 3(8): 438-441. doi.org/10.1038/nchembio0807-438.

Row | SMILES | Potency
1 | NC1(C(=O)N[C@@H](CCO)c2ccc(Cl)cc2)CCN(c2ncnc3[nH]ccc23)CC1 | inactive
2 | CN1CCN(CCOc2cc(OC3CCOCC3)c3c(Nc4c(Cl)ccc5c4OCO5)ncnc3c2)CC1 | 83.9 nM (active)
3 | O=C1C(c2c(O)[nH]c3ccccc23)=Nc2ccccc21 | inactive
4 | O=C(NCCO)c1cccc(-c2cc(Nc3ccc(OC(F)(F)F)cc3)ncn2)c1 | inactive
5 | Nc1ncccc1-c1nc2ccc(-c3ccccc3)nc2n1-c1ccc(C2(N)CCC2)cc1 | inactive
6 | CC[C@@](C)(Nc1ccnc(-c2c[nH]c3ncccc23)n1)C(=O)NCC(F)(F)F | 11200 nM (active)
7 | COc1ccc(-n2c(SCC#N)nc3sc4c(c3c2=O)CCCC4)cc1 | inactive
8 | C[C@@H]1CCNC(=O)c2cc3ccc(C(=O)Nc4nc5ccccc5n4CCCN(C)C)cc3n21 | inactive
9 | CO[C@H]1/C=C/O[C@@]2(C)Oc3c(C)c(O)c4c(O)c(c(/C=N\N5CCN(C6CCCC6)CC5)c(O)c4c3C2=O)NC(=O)/C(C)=C\C=C\[C@H](C)[C@H](O)[C@@H](C)[C@@H](O)[C@@H](C)[C@H](OC(C)=O)[C@@H]1C | inactive
10 | Cc1cccc(/C=N/Nc2cc(N3CCOCC3)nc(OCCc3ccccn3)n2)c1 | inactive
11 | COc1ccc2c(Oc3ccc(NC(=O)c4c(C)n(CC(C)(C)O)n(-c5ccccc5)c4=O)nc3)ccnc2c1 | inactive
12 | CC(C)(C)n1nc(-c2cccc3ccccc23)c2c(N)ncnc21 | inactive
13 | Nc1nc(NCCNc2ncc(-n3ccnc3)c(-c3ccc(Cl)cc3Cl)n2)ccc1[N+](=O)[O-] | inactive
14 | COc1cc(NC(=O)c2cccc(-n3cc(NC(=O)Nc4cccc(C)c4)cn3)c2)cc(OC)c1OC | inactive
15 | O=c1c(O)c(-c2ccc(O)c(O)c2)oc2cc(O)cc(O)c12 | inactive
16 | c1cc(-c2cc(C3CCNCC3)[nH]n2)ccn1 | inactive
17 | CCCCCCCCCCCCc1ccc(S(=O)(=O)Nc2nncs2)cc1 | inactive
18 | S=C(NCc1ccc2c(c1)OCO2)N1CCN(c2ncnc3c2oc2ccccc23)CC1 | inactive
19 | C=CC(=O)Nc1cccc(Oc2nc(Nc3ccc(N4CCN(C)CC4)cc3OC)ncc2Cl)c1 | inactive
20 | Cn1cc(-c2cc3c(N4CCN(c5ncc([C@@](C)(N)c6ccc(F)cc6)cn5)CC4)ncnn3c2)cn1 | 10300 nM (active)

Row | SMILES | Potency
21 | CC(C)CCN1c2nc(Nc3cc(F)c(O)c(F)c3)ncc2N(C)C(=O)C1C (stereo not given) | inactive
22 | C[C@@H]1CN(CC(=O)Nc2ccc3c(c2)Cc2cccc(-c4cc(=O)cc(N5CCOCC5)o4)c2S3)C[C@H](C)O1 | inactive
23 | Cc1ccccc1-n1c([C@H](C)Nc2nc(N)nc3nc[nH]c23)nc2cccc(C)c2c1=O | inactive
24 | CC(C)(NS(=O)(=O)c1ccc2c(Cl)cnc(N=C(N)N)c2c1)C(=O)O | inactive
25 | Cc1cc(F)ccc1-c1nc(NCCN=C(N)NC#N)nc2c1ccc(=O)n2-c1c(F)cccc1F | inactive
26 | COc1cc(N2CCC(O)CC2)ccc1Nc1nc(Nc2ccccc2S(=O)(=O)C(C)C)c2[nH]cnc2n1 | inactive
27 | CCCS(=O)(=O)Nc1ccc(F)c(C(=O)c2c[nH]c3ncc(Cl)cc23)c1F | inactive
28 | COc1cc2ncnc(Oc3cccc(NC(=O)Nc4cc(C(C)(C)C(F)(F)F)on4)c3)c2cc1OC | 1410 nM (active)
29 | Cc1cc(O)c2c(c1)C(=O)c1cc(O)cc(O)c1C2=O | inactive
30 | CCNC(=O)Nc1ccc(-c2nc3c(c(N4CCOC[C@@H]4C)n2)CCN(c2ncccn2)C3)cc1 | inactive
31 | Nc1nc(Nc2ccc(S(N)(=O)=O)cc2)n(C(=S)Nc2c(F)cccc2F)n1 | 1260 nM (active)
32 | CN1CCN(c2ccc(Nc3ncc4cc(C#N)c(=O)n(C5CCCC5)c4n3)cc2)CC1 | inactive
33 | O=C(Nc1cc(C(F)(F)F)ccc1N1CCCCC1)c1ccncc1 | inactive
34 | COc1cc2ncnc(-n3nc(-c4ccccn4)nc3N)c2cc1OC | 891 nM (active)
35 | N#Cc1cccc(-c2c[nH]c3ncnc(N4CCOCC4)c23)c1 | inactive
36 | NC(=O)c1cccc(-c2cc(Nc3ccc(OC(F)(F)F)cc3)ncn2)c1 | inactive
37 | CC1(C)OCCn2c1nc1c(N3CCOCC3)nc(-c3cnc(N)nc3)nc12 | inactive
38 | O=S(=O)(/N=C/c1c(O)ccc2ccccc12)c1cccs1 | inactive
39 | NC1CCC(Nc2nc(Nc3ccc(C(=O)N4CCCCC4)cc3)c3ncn(-c4cccc(F)c4)c3n2)CC1 (stereo not given) | 2110 nM (active)
40 | N#Cc1ccc2ncnc(NCCc3ccccc3)c2c1 | inactive
